Sampled rows, rich in hits. Any-hit rate of the full collection: about 3.5%.
MITF inh: MITF inhibitors, primary screen, biochemical, AlphaScreen, human. inhibition, % at 2.6 µM. AlphaScreen MITF homodimerization, bead proximity signal. AID 1259374, 2018. 650,000 compounds, 0.91% hits; in the data active = inhibition above about 50%;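 also: 0% = vehicle wells with protein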
Target sequence (O75030 whole entry, looked up): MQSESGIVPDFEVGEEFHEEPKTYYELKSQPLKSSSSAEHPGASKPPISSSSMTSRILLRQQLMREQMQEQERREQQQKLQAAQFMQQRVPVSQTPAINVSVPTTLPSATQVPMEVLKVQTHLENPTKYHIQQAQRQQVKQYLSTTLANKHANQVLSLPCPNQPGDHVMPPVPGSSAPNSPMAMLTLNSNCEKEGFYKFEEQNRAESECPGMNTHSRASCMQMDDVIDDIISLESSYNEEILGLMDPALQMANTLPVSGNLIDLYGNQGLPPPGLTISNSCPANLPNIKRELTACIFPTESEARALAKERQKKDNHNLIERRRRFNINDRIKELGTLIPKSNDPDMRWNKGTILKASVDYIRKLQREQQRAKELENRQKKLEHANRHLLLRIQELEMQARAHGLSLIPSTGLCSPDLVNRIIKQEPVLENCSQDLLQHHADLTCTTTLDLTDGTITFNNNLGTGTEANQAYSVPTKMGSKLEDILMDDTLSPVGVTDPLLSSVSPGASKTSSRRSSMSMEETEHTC
GPR151 ag: activators of human GPR151, primary screen, cell-based, PathHunter beta-arrestin, luminescence | G-protein coupled receptor 151 (Homo sapiens), Q8TDV0 | PathHunter beta-arrestin GPR151 cells | activation, % at 11.2 µM | 650,000 compounds, 1% hits; in the data active = activation above about 4.9%;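 also: 0% = median of compound wells and 100% = cells with positive control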
TEAD-YAP inh: TEAD-YAP interaction inhibition, primary screen, TEAD-YAP interaction inhibitor project, luminescence, HEK-TIYL cells; 640,000 compounds, 1.4% hits; TEAD-Gal4/YAP UAS-luciferase luminescence; inhibition, % at 9.12 µM; AID 1259422, 2018; in the data active = inhibition above about 32%;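 also: 0% = median of test compound wells and 100% = reference inhibitor wells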
FBW7 activator: FBW7 E3 ligase activators, primary screen, biochemical, AlphaScreen, human; F-box/WD repeat-containing protein 7 (Homo sapiens), Q969H0; AlphaScreen FBW7–phospho-cyclin E peptide binding, activator screen; normalized activity (activation), % at 26.1 µM; 650,000 compounds, 0.13% hits; in the data active = normalized activity above about 1.9%;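 also: purified mutant Fbw7 with reduced substrate affinity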
Numbers without * were called inactive.

OC1CCC(Nc2nccn3c(-c4ccsc4)cnc23)CC1 (stereo unspecified) was read as MITF inh 13, GPR151 ag -1, TEAD-YAP inh -9 and FBW7 activator 2.1*.
For COc1ccccc1NC1=C(Cl)C(=O)N(c2ccc(C)cc2)C1=O the results were MITF inh 10, GPR151 ag 2, TEAD-YAP inh -5 and FBW7 activator 0.
Cc1nn(-c2ccccc2)c(Cl)c1C(=O)Nc1ccc(C(=O)NCc2cccnc2)cc1 was read as MITF inh 25, GPR151 ag -1, TEAD-YAP inh 39* and FBW7 activator 0.
COc1ccccc1OCCCOc1ccc(C)cc1OC was read as MITF inh 2, GPR151 ag -1, TEAD-YAP inh -37 and FBW7 activator 0.
COc1cccc(OCC(O)CN2CCCC2)c1 (stereo unspecified) was read as MITF inh -16, GPR151 ag 0, TEAD-YAP inh 15 and FBW7 activator 0.
`COc1cc(NC(=O)COc2ccccc2)ccc1N1CCCCC1=O` gave MITF inh -7, GPR151 ag -1, TEAD-YAP inh -3 and FBW7 activator 0.
`COCCCn1c(=C(C#N)C#N)s/c(=C/c2ccncc2)c1=O` gave MITF inh -1, GPR151 ag 1, TEAD-YAP inh 3 and FBW7 activator 0.
Screening O=C(c1cc(-c2ccc(F)cc2)c[nH]1)N1CCC2(CC1)OCCO2 returned MITF inh 5, GPR151 ag 2, TEAD-YAP inh -21 and FBW7 activator 0.
`Cc1ccccc1OCC(=O)Nc1nc(-c2ccccc2)cs1` gave MITF inh -1, GPR151 ag 0, TEAD-YAP inh -12 and FBW7 activator 0.
Screening Cc1ccc(-c2noc(C3CCCN(C(=O)Cc4cccs4)C3)n2)cc1 (stereo unspecified) returned MITF inh -11, GPR151 ag -1, TEAD-YAP inh -16 and FBW7 activator 0.
`CNCc1ccc(-c2ccc(Br)cc2)o1` gave MITF inh 11, GPR151 ag 0, TEAD-YAP inh -3 and FBW7 activator 0.
`O=C(NCc1nnc(SCc2ccccc2)o1)c1ccc(F)cc1` gave MITF inh 7, GPR151 ag -1, TEAD-YAP inh 58* and FBW7 activator 0.
`Nc1nccc(-c2ccc3nc(C4COc5ccc(C(=O)NCCc6cccs6)cc5C4)[nH]c3c2)n1` (stereo unspecified) gave MITF inh -8, GPR151 ag -1, TEAD-YAP inh 20 and FBW7 activator 24*.
COc1ccc(NC(=O)CSc2nc3ccccc3nc2Cc2ccccc2OC)cc1Cl was read as MITF inh -12, GPR151 ag -1, TEAD-YAP inh 11 and FBW7 activator 0.
`COc1ccc(NC(=O)/C(C#N)=C/c2ccccc2OC(C)C)cc1` gave MITF inh 2, GPR151 ag 3, TEAD-YAP inh 51* and FBW7 activator 0.
`O=C(Nc1ccc(C23CC4CC(CC(c5ccccc5)(C4)C2)C3)cc1)c1cc([N+](=O)[O-])ccc1Cl` gave MITF inh 11, GPR151 ag -2, TEAD-YAP inh 59* and FBW7 activator 0.
CCCN1C(=O)C(=O)c2cc(Br)ccc21 was read as MITF inh -13, GPR151 ag 0, TEAD-YAP inh 63* and FBW7 activator 0.
Screening COCCn1c(C)cc(/C=C2/C(=O)NC(=S)N(Cc3ccco3)C2=O)c1C returned MITF inh 65*, GPR151 ag 1, TEAD-YAP inh -1 and FBW7 activator -1.
For COc1cccc(CN2CCN(C(=O)c3cc(OC)cc(OC)c3)CC2)c1 the results were MITF inh 43, GPR151 ag -1, TEAD-YAP inh -5 and FBW7 activator 0.
For COc1cc(/C(C)=N/NC(=O)c2n[nH]c3c2CCC3)ccc1O the results were MITF inh 1, GPR151 ag 1, TEAD-YAP inh 35* and FBW7 activator 0.
For O=C(CSc1ccccc1C(=O)O)Nc1ccc(Cl)cc1 the results were MITF inh 19, GPR151 ag -1, TEAD-YAP inh 10 and FBW7 activator 1.
`CSc1ccc(/C=C2/C(=O)ON=C2c2ccccc2)cc1` gave MITF inh 38, GPR151 ag 1, TEAD-YAP inh -7 and FBW7 activator 0.

Bioassay records deposited in PubChem BioAssay by The Scripps Research Institute Molecular Screening Center.
